According to PubChem BioAssay AID1159580 (chemical genetic matrix, 2015):
Several values for one entry are separate records, joined by “and”; a condition that tells them apart may be missing. Equal entries are not always repeated. The whole screen tested about 5,500 compounds, of which about 2,000 (36%) were called active. Another 18% or so got no clear call; they are omitted. Rule as the data show it: active = normalized growth mostly below about 0.91 (no sharp cut-off); inconclusive = no clear call, values can overlap the other calls; inactive = mostly above about 0.92. The list shows a part of the results.

Assay: chemical genetic growth profiling, strain panel (AID 1159580);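 also: tested at 20 µM; growth read once vehicle control cultures reached saturation at 30 °C; 1 = growth at the plate median or of vehicle wells; lower values mean less growth of the strain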
Settings: S. cerevisiae deletion strains, growth OD

Measured: normalized growth

CCCCN(CC)c1c([N+](=O)[O-])cc(C(F)(F)F)cc1[N+](=O)[O-]
inactive: locus YAL013W, strain DEP1, stronger effect = lower value 1.01 | locus YAL021C, strain ccr4, stronger effect = lower value 0.998 | locus YAL026C, strain drs2, stronger effect = lower value 1.02 | locus YAL030W, strain snc1, stronger effect = lower value 1.02 | locus YBL061C, strain skt5, stronger effect = lower value 1 | locus YBR009C, strain hhf1, stronger effect = lower value 1 | locus YBR021W, strain FUR4, stronger effect = lower value 1.03 | locus YBR023C, strain chs3, stronger effect = lower value 1.01 | locus YBR171W, strain sec66, stronger effect = lower value 1.03 | locus YBR229C, strain ROT2, stronger effect = lower value 0.999 | locus YBR231C, strain swc5, stronger effect = lower value 1 | locus YBR279W, strain paf1, stronger effect = lower value 1.01 | locus YCL011C, strain gbp2, stronger effect = lower value 1 | locus YCL016C, strain dcc1, stronger effect = lower value 1.01 | locus YCL029C, strain bik1, stronger effect = lower value 1.02 | locus YCL061C, strain MRC1, stronger effect = lower value 1.01 | locus YCL069W, strain vba3, stronger effect = lower value 1.02 | locus YCR088W, strain abp1, stronger effect = lower value 1.01 | locus YDL005C, strain med2, stronger effect = lower value 1.02 | locus YDL035C, strain GPR1, stronger effect = lower value 1.02 | locus YDL040C, strain nat1, stronger effect = lower value 1.01 | locus YDL074C, strain BRE1, stronger effect = lower value 1.03 | locus YDL101C, strain DUN1, stronger effect = lower value 1.01 | locus YDL134C, strain PPH21, stronger effect = lower value 1.01 | locus YDL185W, strain tfp1, stronger effect = lower value 1.03 | locus YDL192W, strain arf1, stronger effect = lower value 1.02 | locus YDR001C, strain nth1, stronger effect = lower value 1.01 | locus YDR069C, strain doa4, stronger effect = lower value 1 | locus YDR101C, strain arx1, stronger effect = lower value 1.01 | locus YDR137W, strain rgp1, stronger effect = lower value 0.98 | locus YDR150W, strain NUM1, stronger effect = lower value 1.01 | locus YDR159W, strain sac3, stronger effect = lower value 1 | locus YDR162C, strain NBP2, stronger effect = lower value 1.02 | locus YDR195W, strain ref2 1.01 | locus YDR297W, strain sur2, stronger effect = lower value 1 | locus YDR318W, strain mcm21, stronger effect = lower value 1.01 | locus YDR334W, strain swr1, stronger effect = lower value 1.02 | locus YDR335W, strain msn5, stronger effect = lower value 1.02 | locus YDR388W, stronger effect = lower value 1.01 | locus YDR392W, strain spt3, stronger effect = lower value 1.01 | locus YDR502C, strain sam2, stronger effect = lower value 1.01 | locus YEL003W, strain gim4, stronger effect = lower value 1.02 | locus YEL037C, strain rad23, stronger effect = lower value 1.01 | locus YEL061C, strain CIN8 (second series), stronger effect = lower value 1.03 | locus YEL061C, strain CIN8, stronger effect = lower value 1.01 | locus YER015W, strain faa2, stronger effect = lower value 1.02 | locus YER016W, strain bim1, stronger effect = lower value 1.01 | locus YER110C, stronger effect = lower value 1.02 | locus YER111C, strain swi4, stronger effect = lower value 1.01 | locus YER155C, strain BEM2 (second series), stronger effect = lower value 1.03 | locus YER155C, strain BEM2, stronger effect = lower value 1.01 | locus YER167W, strain BCK2, stronger effect = lower value 1.01 | locus YFR010W, strain ubp6, stronger effect = lower value 1.02 | locus YGL078C, strain dbp3, stronger effect = lower value 1.01 | locus YGL086W, strain mad1, stronger effect = lower value 1.01 | locus YGL167C, strain pmr1, stronger effect = lower value 1.01 | locus YGL173C, strain kem1, stronger effect = lower value 1.01 | locus YGL227W, strain vid30, stronger effect = lower value 1.01 | locus YGL240W, strain doc1, stronger effect = lower value 1.02 | locus YGL248W, strain PDE1, stronger effect = lower value 1 | locus YGL253W, strain hxk2, stronger effect = lower value 1.02 | locus YGR078C, strain PAC10, stronger effect = lower value 1.01 | locus YGR135W, strain pre9, stronger effect = lower value 1.01 | locus YGR229C, strain SMI1, stronger effect = lower value 1.02 | locus YGR252W, strain gcn5, stronger effect = lower value 1.05 | locus YHR013C, strain ard1, stronger effect = lower value 1.06 | locus YHR027C, strain rpn1, stronger effect = lower value 1.03 | locus YHR030C, strain SLT2, stronger effect = lower value 1.01 and 1.08 | locus YHR079C, strain IRE1 (second series), stronger effect = lower value 1.01 | locus YHR079C, strain IRE1, stronger effect = lower value 1.03 | locus YHR094C, strain hxt1, stronger effect = lower value 1.01 | locus YHR129C, strain ARP1, stronger effect = lower value 1.01 | locus YHR142W, strain chs7, stronger effect = lower value 1.02 | locus YHR200W, strain rpn10, stronger effect = lower value 1.01 | locus YIL066C, strain RNR3, stronger effect = lower value 1.01 | locus YIL073C, strain SPO22, stronger effect = lower value 1.02 | locus YIL125W, strain kgd1, stronger effect = lower value 1.01 | locus YIR030C, strain dcg1, stronger effect = lower value 1.01 | locus YJL092W, strain hpr5, stronger effect = lower value 1.01 | locus YJL095W, strain BCK1 (second series), stronger effect = lower value 1.01 | locus YJL095W, strain BCK1, stronger effect = lower value 0.996 and 1.05 | locus YJL115W, strain asf1, stronger effect = lower value 1.01 | locus YJL129C, strain trk1, stronger effect = lower value 1.01 | locus YJL134W, strain LCB3, stronger effect = lower value 1.01 | locus YJL154C, strain vps35, stronger effect = lower value 1.02 | locus YJL164C, strain tpk1, stronger effect = lower value 1.01 | locus YJL166W, strain qcr8, stronger effect = lower value 1 | locus YJL168C, strain set2, stronger effect = lower value 1.01 | locus YJL187C, strain SWE1 (second series), stronger effect = lower value 1.01 | locus YJL187C, strain SWE1, stronger effect = lower value 1.01 | locus YJR043C, strain POL32, stronger effect = lower value 1.02 | locus YJR066W, strain TOR1, stronger effect = lower value 0.992
